Results published in doi:10.1101/2024.03.05.583629.

Each sequence was assayed against pT7_6His-AlfaTag-ZIF268 (human, UniProt P18146 335-423) (assay: PADIT-seq). Settings: dsDNA, one strand shown.

Row | Sequence | binding signal [log2FC]
1 | CTCGAGGATATCAAGATCTGGCCTCGGCGCGTGGAAAGGAACCTCTAGCTAGCCGACTCACTATAGGGATAATCGCCCTGAGCAAAGACC | 0.108 ± 0.113
2 | CTCGAGGATATCAAGATCTGGCCTCGGCCGCTGCCGCGGAACCTCTAGCTAGCCGACTCACTATAGGGATAATCGCCCTGAGCAAAGACC | 0.0482 ± 0.0994
3 | CTCGAGGATATCAAGATCTGGCCTCGGCCGCCCAAGTGGAACCTCTAGCTAGCCGACTCACTATAGGGATAATCGCCCTGAGCAAAGACC | 0.0066 ± 0.0917
4 | CTCGAGGATATCAAGATCTGGCCTCGGCGCGTGGTAGGGAACCTCTAGCTAGCCGACTCACTATAGGGATAATCGCCCTGAGCAAAGACC | 0.402 ± 0.089
5 | CTCGAGGATATCAAGATCTGGCCTCGGCGCGTCGGCGGGAACCTCTAGCTAGCCGACTCACTATAGGGATAATCGCCCTGAGCAAAGACC | 0.627 ± 0.116
6 | CTCGAGGATATCAAGATCTGGCCTCGGCGCGTGGTCGGGAACCTCTAGCTAGCCGACTCACTATAGGGATAATCGCCCTGAGCAAAGACC | 0.471 ± 0.1
7 | CTCGAGGATATCAAGATCTGGCCTCGGCACATGGGCGGGAACCTCTAGCTAGCCGACTCACTATAGGGATAATCGCCCTGAGCAAAGACC | 0.18 ± 0.0881
8 | CTCGAGGATATCAAGATCTGGCCTCGGCGCGCTGGCGGGAACCTCTAGCTAGCCGACTCACTATAGGGATAATCGCCCTGAGCAAAGACC | 0.0489 ± 0.154
9 | CTCGAGGATATCAAGATCTGGCCTCGGCGCGTGGCGCGGAACCTCTAGCTAGCCGACTCACTATAGGGATAATCGCCCTGAGCAAAGACC | 0.0413 ± 0.108
10 | CTCGAGGATATCAAGATCTGGCCTCGGCCGCCCACAAGGAACCTCTAGCTAGCCGACTCACTATAGGGATAATCGCCCTGAGCAAAGACC | 0.545 ± 0.102
11 | CTCGAGGATATCAAGATCTGGCCTCGGCCGCCCACCCGGAACCTCTAGCTAGCCGACTCACTATAGGGATAATCGCCCTGAGCAAAGACC | 0.112 ± 0.113
12 | CTCGAGGATATCAAGATCTGGCCTCGGCCGCCCTCGCGGAACCTCTAGCTAGCCGACTCACTATAGGGATAATCGCCCTGAGCAAAGACC | 0.0695 ± 0.102
13 | CTCGAGGATATCAAGATCTGGCCTCGGCGCGTGGGAAGGAACCTCTAGCTAGCCGACTCACTATAGGGATAATCGCCCTGAGCAAAGACC | 2.03 ± 0.0894
14 | CTCGAGGATATCAAGATCTGGCCTCGGCGCGTGGGGGGGAACCTCTAGCTAGCCGACTCACTATAGGGATAATCGCCCTGAGCAAAGACC | 1.28 ± 0.104
15 | CTCGAGGATATCAAGATCTGGCCTCGGCGCGTGCGCGGGAACCTCTAGCTAGCCGACTCACTATAGGGATAATCGCCCTGAGCAAAGACC | 0.264 ± 0.107
16 | CTCGAGGATATCAAGATCTGGCCTCGGCGCGCGGGCGGGAACCTCTAGCTAGCCGACTCACTATAGGGATAATCGCCCTGAGCAAAGACC | 1.18 ± 0.1
17 | CTCGAGGATATCAAGATCTGGCCTCGGCGCGTGGGCCGGAACCTCTAGCTAGCCGACTCACTATAGGGATAATCGCCCTGAGCAAAGACC | 2.26 ± 0.0976
18 | CTCGAGGATATCAAGATCTGGCCTCGGCTTCCCACGCGGAACCTCTAGCTAGCCGACTCACTATAGGGATAATCGCCCTGAGCAAAGACC | 0.363 ± 0.0983
19 | CTCGAGGATATCAAGATCTGGCCTCGGCGCGTGGTCCGGAACCTCTAGCTAGCCGACTCACTATAGGGATAATCGCCCTGAGCAAAGACC | 0.192 ± 0.0971

Row | Sequence | binding signal [log2FC]
20 | CTCGAGGATATCAAGATCTGGCCTCGGCCGCCCCCGCGGAACCTCTAGCTAGCCGACTCACTATAGGGATAATCGCCCTGAGCAAAGACC | 1.56 ± 0.0899
21 | CTCGAGGATATCAAGATCTGGCCTCGGCGCGTGGGACGGAACCTCTAGCTAGCCGACTCACTATAGGGATAATCGCCCTGAGCAAAGACC | 1.73 ± 0.101
22 | CTCGAGGATATCAAGATCTGGCCTCGGCGCGTGGGGAGGAACCTCTAGCTAGCCGACTCACTATAGGGATAATCGCCCTGAGCAAAGACC | 0.871 ± 0.0966
23 | CTCGAGGATATCAAGATCTGGCCTCGGCGGCCCACGCGGAACCTCTAGCTAGCCGACTCACTATAGGGATAATCGCCCTGAGCAAAGACC | 0.55 ± 0.0922
24 | CTCGAGGATATCAAGATCTGGCCTCGGCAGACCACGCGGAACCTCTAGCTAGCCGACTCACTATAGGGATAATCGCCCTGAGCAAAGACC | 0.0219 ± 0.102
25 | CTCGAGGATATCAAGATCTGGCCTCGGCGCGAGGGCGGGAACCTCTAGCTAGCCGACTCACTATAGGGATAATCGCCCTGAGCAAAGACC | 0.751 ± 0.109
26 | CTCGAGGATATCAAGATCTGGCCTCGGCGCGTGGCGGGGAACCTCTAGCTAGCCGACTCACTATAGGGATAATCGCCCTGAGCAAAGACC | 0.049 ± 0.11
27 | CTCGAGGATATCAAGATCTGGCCTCGGCGCGTGGACGGGAACCTCTAGCTAGCCGACTCACTATAGGGATAATCGCCCTGAGCAAAGACC | 0.177 ± 0.113
28 | CTCGAGGATATCAAGATCTGGCCTCGGCGCGTGGGTAGGAACCTCTAGCTAGCCGACTCACTATAGGGATAATCGCCCTGAGCAAAGACC | 1.97 ± 0.0958
29 | CTCGAGGATATCAAGATCTGGCCTCGGCGCGTGGCTCGGAACCTCTAGCTAGCCGACTCACTATAGGGATAATCGCCCTGAGCAAAGACC | 0.122 ± 0.1
30 | CTCGAGGATATCAAGATCTGGCCTCGGCGCGTGGGAGGGAACCTCTAGCTAGCCGACTCACTATAGGGATAATCGCCCTGAGCAAAGACC | 3.65 ± 0.0848
31 | CTCGAGGATATCAAGATCTGGCCTCGGCGGTTGGGCGGGAACCTCTAGCTAGCCGACTCACTATAGGGATAATCGCCCTGAGCAAAGACC | 0.0831 ± 0.0849
32 | CTCGAGGATATCAAGATCTGGCCTCGGCGCGTGGCCCGGAACCTCTAGCTAGCCGACTCACTATAGGGATAATCGCCCTGAGCAAAGACC | 0.0738 ± 0.102
33 | CTCGAGGATATCAAGATCTGGCCTCGGCGCGTCAGCGGGAACCTCTAGCTAGCCGACTCACTATAGGGATAATCGCCCTGAGCAAAGACC | 0.0878 ± 0.104
34 | CTCGAGGATATCAAGATCTGGCCTCGGCCTCCCACGCGGAACCTCTAGCTAGCCGACTCACTATAGGGATAATCGCCCTGAGCAAAGACC | 1.28 ± 0.0958
35 | CTCGAGGATATCAAGATCTGGCCTCGGCCGCCCACTCGGAACCTCTAGCTAGCCGACTCACTATAGGGATAATCGCCCTGAGCAAAGACC | 0.873 ± 0.0842
36 | CTCGAGGATATCAAGATCTGGCCTCGGCCGCCCACATGGAACCTCTAGCTAGCCGACTCACTATAGGGATAATCGCCCTGAGCAAAGACC | 1.03 ± 0.0882
37 | CTCGAGGATATCAAGATCTGGCCTCGGCGCGTGGAGAGGAACCTCTAGCTAGCCGACTCACTATAGGGATAATCGCCCTGAGCAAAGACC | 0.18 ± 0.105
38 | CTCGAGGATATCAAGATCTGGCCTCGGCGCGTGGTTCGGAACCTCTAGCTAGCCGACTCACTATAGGGATAATCGCCCTGAGCAAAGACC | 0.121 ± 0.0856
